Screening data: PubChem, several laboratories
Shown is part of a subset that was picked to be rich in hits.
FAK inh: FAK kinase inhibitors, primary screen, biochemical. biochemical FAK kinase activity assay. AID 727, 2007. Focal adhesion kinase 1 (Homo sapiens), Q05397. 0.84% of 97,000 active. inhibition, %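 (tested at 7 µM)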; in the data active = inhibition above about 19%;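 note: 0% = DMSO and 100% = reference compound high control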
Target sequence (Q05397 whole entry, looked up): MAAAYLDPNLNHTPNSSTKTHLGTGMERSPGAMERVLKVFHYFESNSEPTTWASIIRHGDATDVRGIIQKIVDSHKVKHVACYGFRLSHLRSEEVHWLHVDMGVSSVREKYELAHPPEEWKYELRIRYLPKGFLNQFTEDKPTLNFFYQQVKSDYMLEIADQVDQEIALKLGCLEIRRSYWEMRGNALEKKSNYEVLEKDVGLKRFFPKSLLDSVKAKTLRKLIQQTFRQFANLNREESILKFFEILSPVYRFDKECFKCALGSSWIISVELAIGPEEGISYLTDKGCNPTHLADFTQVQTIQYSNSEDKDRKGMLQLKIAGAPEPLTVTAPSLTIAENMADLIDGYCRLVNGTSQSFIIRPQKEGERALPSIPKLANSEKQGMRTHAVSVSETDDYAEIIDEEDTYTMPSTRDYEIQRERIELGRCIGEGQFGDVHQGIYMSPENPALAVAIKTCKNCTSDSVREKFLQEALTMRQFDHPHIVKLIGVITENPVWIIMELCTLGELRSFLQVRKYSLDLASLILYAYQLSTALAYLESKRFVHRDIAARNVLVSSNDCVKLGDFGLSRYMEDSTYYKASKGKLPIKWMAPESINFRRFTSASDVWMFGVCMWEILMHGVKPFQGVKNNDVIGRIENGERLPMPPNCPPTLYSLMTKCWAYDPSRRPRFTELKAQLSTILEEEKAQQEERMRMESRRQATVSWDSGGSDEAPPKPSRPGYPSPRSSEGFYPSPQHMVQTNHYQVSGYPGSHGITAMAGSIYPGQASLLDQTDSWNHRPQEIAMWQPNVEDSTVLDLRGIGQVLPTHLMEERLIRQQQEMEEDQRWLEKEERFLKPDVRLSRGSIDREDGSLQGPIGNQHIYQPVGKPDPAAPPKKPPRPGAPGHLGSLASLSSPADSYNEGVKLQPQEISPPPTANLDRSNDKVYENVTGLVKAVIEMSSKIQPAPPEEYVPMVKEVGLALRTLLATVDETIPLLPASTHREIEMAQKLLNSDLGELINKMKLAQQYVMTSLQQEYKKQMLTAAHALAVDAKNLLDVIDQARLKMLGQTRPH
PTK2B oligo ant: antagonists of Pyk2 self-association, primary screen, Q293 cells, FERM NanoBiT luminescence, HTS; z-score (the deposit names both 25 µM and 10 µM); hits give low values; AID 1347419, 2020; 0.83% of 99,000 active;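 active = Z-score of -3 or lower, scaled per plate to the spread of control and sample wells; inactive = z-score above -3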;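 note: negative z-score means lost luminescence so less FERM oligomerization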
DAT uptake mod: changed hDAT dopamine uptake under cocaine IC80, either direction, primary screen, cocaine antagonist project, cell-based, LLC-PK1 hDAT, [14C]-dopamine uptake, MLSMR. Sodium-dependent dopamine transporter (Homo sapiens), Q01959. LLC-PK1 hDAT cells, [14C]-dopamine uptake with cocaine IC80; actives deviate in either direction. B-score at 10 µM. 1.3% of 110,000 active. AID 449768, 2010;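 active = Z score or B-score, a plate-position-corrected score, falls beyond the plate's 99.7% confidence bounds, in either direction; inactive = both scores lie inside the 99.7% bounds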;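 note: scored against the spread of the other compound wells on the same plate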
D1 mod: D1 CRE-luciferase signal change, two-sided – cell-based, HEK293 D1, dopamine EC30, D1 allosteric modulator project, primary screen; 5.9% of 58,000 active; D(1A) dopamine receptor (Homo sapiens), P21728; dopamine EC30 potentiation; actives deviate in either direction; B-score at 10 µM;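 active = luminescence count or its row- and column-corrected plate score outside the 99.7% band of the plate's sample wells, on either side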
CD11b adhes enh: enhancers of CD11b/CD18 adhesion to fibrinogen, primary screen, K562 cells, luminescence | Integrin beta-2 (Homo sapiens) + Integrin alpha-M (Homo sapiens), P05107+P11215 | ATPlite luminescence | activation, % at 10 µM | 0.07% of 93,000 active | AID 1499, 2009;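 active = 10 µM primary screen giving 50% or more activity, confirmed by 40% or more on retest at that dose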
Mac1 fbg inh: inhibitors of CD11b/CD18 adhesion to fibrinogen, primary screen, K562 cells, luminescence; Integrin beta-2 (Homo sapiens) + Integrin alpha-M (Homo sapiens), P05107+P11215; ATPlite luminescence; Mn2+ added to activate the integrin; inhibition, % at 10 µM; 0.54% of 93,000 active; AID 1497, 2009;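 active = primary inhibition of 50% or more at 10 µM, then 40% or more on retest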
* marks the source's active call; other numbers are inactive results; x = no result shown.

SMILES | FAK inh | PTK2B oligo ant | DAT uptake mod | D1 mod | CD11b adhes enh | Mac1 fbg inh
Cc1nc2ccc(NC(=S)NC(C)C)cc2nc1C | -1.5 | 0.62 | 0.0354 | x | -2.4 | 7.1
Cc1ccccc1C(=O)N/N=C/c1ccc([N+](=O)[O-])s1 | 2.3 | -0.47 | -0.549 | x | 0.7 | -3.0
O=[N+]([O-])c1cc(S(=O)(=O)Nc2cccc(C(F)(F)F)c2)ccc1-n1nnc2ccccc21 | -1.3 | -1.92 | 0.538 | x | -7.0 | 94.9*
O=C(Nc1nc2ccccc2n1Cc1ccc(Cl)cc1)c1ccco1 | x | -0.28 | -0.497 | -0.763 | 2.2 | -6.7
Cc1snc(S(=O)(=O)/C(C#N)=N/Nc2cccc(C(F)(F)F)c2)c1C#N | -6.3 | 0.48 | -0.712 | x | -6.4 | 89.9*
O=C(O)C1C2C=CC(C2)C1C(=O)NCCc1cccc(Cl)c1 (configuration not stated) | -6.1 | -1.03 | -0.00534 | 0.863 | x | x
O=C(Nc1cccn(Cc2ccccc2)c1=O)NC1CCCCC1 | -5.0 | 0.83 | 0.931 | x | x | x
C=C(C)CSc1nc2c(c(=O)[nH]c(=O)n2C)n1Cc1ccccc1 | x | x | 0.292 | 10.7* | x | x
C[C@H](NC(=O)c1[nH]cnc1C(=O)Nc1ccc(CNC(=O)OC(C)(C)C)cc1)C(=O)OC(C)(C)C | x | x | 0.485 | x | x | x
Nc1nc(-c2nc3ccccc3[nH]2)cs1 | -0.3 | -0.19 | 0.445 | -2.76* | 1.6 | -7.0
COc1ccc(CCNC(=O)C(=O)NCc2ccc(C)cc2)cc1OC | -1.3 | 0.31 | 0.652 | x | 7.1 | -26.2
COc1ccc(OC)c(NC(=O)CN(c2ccc(C)cc2)S(=O)(=O)c2c(C)noc2C)c1 | -1.4 | -1.6 | -0.00503 | 4.63* | -1.3 | -7.3
CCOC(=O)c1nc(N2CCN(C(=O)OCC)CC2)c2c3c(sc2n1)CCCC3 | -3.7 | -1.29 | 3.21* | x | -1.8 | 0.0
COc1cc(C2N=C(c3ccccc3)NO2)cc(Br)c1O (configuration not stated) | 4.2 | -0.19 | 2.61* | 0.478 | 2.3 | -2.4
O=C(Nc1cccc(Cl)c1)N1CCN2C(=O)c3ccccc3C12c1ccccc1 (configuration not stated) | 1.6 | -3.2* | -2.44 | x | x | x
O=[N+]([O-])c1ccc(C(=Nc2cccc3ccccc23)N2CCOCC2)cc1 | -0.1 | -3.53* | -1.58 | x | x | x
COc1ccc(OC)c(NC(=O)CN(c2ccc(C(C)C)cc2)S(=O)(=O)c2c(C)noc2C)c1 | 8.2 | x | 0.116 | -0.039 | 5.9 | -5.2
CNC(=O)CSCc1cnn(-c2ccccc2)c1-n1cccc1 | 1.7 | 0.46 | -0.461 | x | -1.8 | 30.5
Cc1onc(-c2ccccc2)c1C(=O)NC(C)C1CCCO1 (configuration not stated) | 1.2 | 1.02 | 0.248 | x | -4.3 | 1.9
CC(C)n1c(NCCc2ccccc2)nc2c1c(=O)n(C)c(=O)n2C | -1.1 | 0.19 | 1.03 | x | x | x
CCN(CC)C(=O)c1sc2nc(N3CCOCC3)c3c(c2c1N)CCCC3 | -0.3 | -0.41 | 2.96* | x | -3.6 | -9.4
O=C(Cn1cnc2ccc(Br)cc2c1=O)c1cccs1 | 2.0 | -0.5 | 0.41 | x | x | x
Cc1[nH]c2c(C)cccc2c(=O)c1Br | x | 0.22 | -0.909 | -0.945 | 3.5 | -18.6
CCCCCc1ccc(CC(=O)Nn2c(C)nc3ccccc3c2=O)cc1 | -2.4 | -1.28 | 0.497 | x | -3.3 | 88.0*
CCOC(=O)NCc1ccc(S(=O)(=O)Nc2c(C)cccc2C)cc1 | -0.5 | 0.36 | 0.19 | x | -0.2 | 2.6
SMILES | FAK inh | PTK2B oligo ant | DAT uptake mod | D1 mod | CD11b adhes enh | Mac1 fbg inh
c1ccc(-n2ncc3c(N4CCN(c5ccccn5)CC4)nc(N4CCOCC4)nc32)cc1 | x | x | x | -0.238 | -2.6 | -22.1
COC(=O)c1ccc(NC(=O)c2ccccc2N(C)S(C)(=O)=O)cc1 | -0.3 | 0.76 | -2.75* | 0.437 | 1.3 | -1.9
CC(c1ccccc1)C1C(C#N)=C(N)OC2=C1C(=O)CC(C)(C)C2 (configuration not stated) | -0.4 | -1.04 | 2.76* | 0.635 | 1.4 | 6.3
O=C(Nc1ccccc1)Nc1cc(Cl)cc(Cl)c1 | 4.7 | -2.41 | -1.82 | x | -3.8 | 56.5*
Cc1nc2ccc(Nc3nc4cc(S(=O)(=O)N5CCOCC5)ccc4o3)cc2s1 | -2.0 | -1.49 | 0.961 | 0.301 | 4.5 | 2.2
CC(C)C1COC(c2cccc3ccccc23)=N1 (configuration not stated) | x | x | 2.95* | x | x | x
N#Cc1cc2c(nc1SCc1cccc(Cl)c1)CCCCC2 | -0.9 | -1.33 | 0.00974 | x | x | x
Cc1ccc(NC2=C(N3CCCCC3)C(=O)c3ccccc3C2=O)cc1 | 15.0 | 0.26 | 0.486 | x | -3.9 | 14.4
CCn1ncc(C2=NOC(C(=O)Nc3ccc(C)cc3)C2)c1C (configuration not stated) | -1.2 | 0.87 | 0.25 | x | -4.3 | 5.7
O=C(NCCCN1CCN(c2ccccc2)CC1)Nc1ccccc1C(F)(F)F | -0.4 | 1.07 | -0.119 | -2.69* | -0.9 | -43.2
CCC(C(=O)NC1CCCC1)N(C(=O)Cn1nnc(-c2ccc(C)cc2)n1)C1CCCC1 (configuration not stated) | 3.8 | 0.45 | 3.71* | x | x | x
COc1ccc(C(=O)NC(=S)NCC2CCCO2)cc1 (configuration not stated) | x | -0.13 | x | x | x | x
CSc1ncc(Cl)c(C(=O)Nc2cccc(C)c2)n1 | x | x | x | x | -4.1 | -6.0
CN1c2ccccc2C(O)=C(C(=S)Nc2ccc(F)c(Cl)c2)S1(=O)=O | -0.9 | -0.58 | 2.01 | x | -10.5 | 84.0*
COCC(=O)Nc1sc2c(c1C(=O)OC)CCCC2 | -0.1 | 0.74 | -0.156 | x | x | x
CC1CCN(C(=O)COC(=O)[C@H](C)NS(=O)(=O)/C=C/c2ccccc2)CC1 | -0.5 | 0.83 | -0.389 | x | 0.4 | -2.2
COc1ccc(-c2cn3cc(C)ccc3n2)cc1OC | -1.7 | 0.56 | 1.09 | -6.46* | -3.7 | 5.0
COc1ccc2c(C=Nc3c(C)n(C)n(-c4ccccc4)c3=O)c(O)n(Cc3ccco3)c(=O)c2c1 | 3.8 | -0.39 | 4.16* | 0.829 | 32.9 | -11.8
Cc1cccc(N2CCN(C(=O)CSCc3c(C)noc3C)CC2)c1C | -1.0 | 0.89 | x | -1.48 | -9.3 | 98.6*
COc1cccc(CNC(=O)C2CCN(c3cnccn3)CC2)c1 | 5.7 | -0.38 | 2.18 | 0.0673 | x | x
CCN1CC2=C(OC(N)=C(C#N)C2c2cccs2)/C(=C/c2cccs2)C1 (configuration not stated) | 7.4 | 0.39 | 0.215 | -2.7* | 13.6 | -21.1
CCOc1ccc(-c2noc(CCC(=O)O)n2)cc1 | 1.6 | x | 0.0339 | x | -0.3 | 2.1
